We go through 40 compounds from PubChem BioAssay AID651599 (National Center for Advancing Translational Sciences (NCATS), 2012).

Structures are written as SMILES. Records with an inconclusive call do not appear. A call without a number means that no potency is given here. Active and inactive are the calls of the source. The call rests on the fitted dose curve; in most records, active means well fitted inhibition curve with a large enough effect; inconclusive means small, poorly fitted or top-dose-only effect; inactive means no such curve, though single readings can be large or run the other way.
Potency means the concentration at half of the fitted maximal effect.

Tumor susceptibility gene 101 protein (Homo sapiens), sequence (Q99816 whole entry, looked up, the tested form may be a part): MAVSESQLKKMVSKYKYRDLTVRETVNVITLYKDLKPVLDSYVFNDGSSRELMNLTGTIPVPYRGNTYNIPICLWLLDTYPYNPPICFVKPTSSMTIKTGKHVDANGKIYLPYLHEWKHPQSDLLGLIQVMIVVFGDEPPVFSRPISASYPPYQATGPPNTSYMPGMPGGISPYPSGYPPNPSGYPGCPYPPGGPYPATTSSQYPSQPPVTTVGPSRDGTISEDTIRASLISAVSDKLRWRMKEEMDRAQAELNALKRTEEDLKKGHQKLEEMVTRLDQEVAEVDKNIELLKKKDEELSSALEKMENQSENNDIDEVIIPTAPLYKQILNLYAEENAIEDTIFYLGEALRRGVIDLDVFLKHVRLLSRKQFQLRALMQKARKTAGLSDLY

The test concerns the target Tumor susceptibility gene 101 protein (Homo sapiens) (UniProt Q99816). As to the kind of experiment: qHTS Assay for Iinhibitors of HIV-1 Budding by Blocking the Interaction of PTAP/TSG101: Hit Validation in TR assay. To be noted: Tsg101 binding domain + Texas Red-labeled PTAP peptide, fluorescence polarization, 20 min; series mostly up to 57.5 µM. The text has this: Stages of the HIV-1 replication cycle, specifically virus assembly and release, provide underexploited targets for the development of novel antiviral inhibitors. The late stages of HIV-1 replication are mediated by the Gag precursor protein, Pr55Gag. Expression of Pr55Gag is both necessary and sufficient for the production of virus-like particles from Gag-expressing cells. The Gag protein hijacks key host proteins involved in endocytic machinery of the host cell to promote endosomal processing and viral budding. The budding process requires a direct interaction between a […] (PTAP) motif in the p6 domain of Gag and the cellular endosomal sorting protein known as Tsg101. In this way, the Gag PTAP motif promotes the host cells to recruit viral particles to the plasma membrane where the new viral particles are released, effectively turning the host cells into viral factories. A fluorescence anisotropy assay has been developed to quantitatively measure the PTAP-Tsg101 interaction which can be used to screen for inhibitors of this interaction.
This hit validation assay is similar to the primary assay but uses the Texas Red label instead of FITC.
NIH Molecular Libraries Probe Production Network [MLPCN]
NIH Chemical Genomics Center [NCGC]
PI Name: Dr. Eric Freed, NCI
Two uL of the Tsg101 binding domain in buffer (10 mM HEPES pH 7.5; 0.15 M NaCl, 0.01% Tween 20; 3 mM EDTA;0.1 mM TCEP) was dispensed into Greiner black MB 1536-well plates (final concentration 10 uM). Then, 23 nL of compounds or DMSO were delivered to each well using a pin tool. Finally, 2 uL of a TR-labeled peptide containing the PTAP motif (1) in the same buffer was dispensed (50 nM final concentration) and the binding was allowed to proceed for 20 min. at r.t. Fluorescent polarization was determined using TR excitation and polarized emission filters on a Perkin Elmer Viewlux.
Keywords: Tsg101, PTAP, Gag, HIV, fluorescent polarization, MLSMR, MLPCN, NIH Roadmap, qHTS, NCGC
Background: Quantitative high-throughput screening tests each substance at several concentrations.
As to `Nc1ccc2nc(-c3ccccc3)c(-c3ccccc3)nc2c1`, the Potency result is “inactive”.
For the compound `Cn1c(=O)cc2c3c(c(N4CCCCC4)ccc31)C(=O)c1ccccc1-2`, the Potency result is “inactive”.
As for `Oc1ccc2ccccc2c1-c1sc(Nc2ccccc2)n[n+]1-c1ccc(F)cc1`, the Potency entry was “inactive”.
`CC1(C)CC(=O)C2=C(C1)OC(N)=C(C#N)C2c1cc2c(cc1[N+](=O)[O-])OCO2` (stereo not given): the Potency result was “inactive”.
Regarding `Cc1cc(NS(=O)(=O)c2ccc(NC(=O)COc3c(C)cc(Br)cc3C)cc2)no1`, the Potency result was “inactive”.
In the case of `COc1cccc2c1C(=O)c1c(O)c3c(c(O)c1C2=O)C[C@](O)(C(C)=O)C[C@H]3O[C@@H]1C[C@@H](N)[C@@H](O)[C@@H](C)O1`, the Potency result was “inactive”.
For `NC(=O)CSc1nc2c(sc3ccccc32)c(=O)n1CCCC(=O)NCC1CCCO1` (stereo not given) the value was “inactive”; for `CCN(CC)c1ccc(/C=C(\C#N)C(=O)c2ccc(Br)cc2)cc1`, “inactive”.
In the case of `Nc1c(C(=O)Nc2ccc(F)cc2)sc2nc(-c3cccs3)cc(C(F)(F)F)c12`, the Potency entry is “inactive”.
The same measure for `Cn1cc(/C=C2\SC(=S)N(NC(=O)c3ccccc3)C2=O)c2ccccc21`: “inactive”.
For `CCOC(=O)Cn1c(=O)c(-c2cc(Br)ccc2N)nc2ccccc21` the value was “inactive”.
The same measure for `Fc1ccc(C2=CC(c3ccco3)n3ncnc3N2)cc1` (stereo not given): “inactive”; for `Cc1ccc(N=Cc2c(O)ccc3ccccc23)cc1F`: “inactive”; for `CCN(CC)c1ccc2cc(NC(=O)CCC(=O)O)c(=O)oc2c1`: “inactive”.
`Cc1ccccc1-n1c(SCc2c(C)noc2C)nnc1-c1cccnc1`: the Potency entry is “inactive”.
As for `O=C1c2cccc3c(O)ccc(c23)C(=O)N1c1ccc(Cl)cc1`, the Potency result is “inactive”.
Consider `Nc1c(C(=O)C2CC2)sc2nc(-c3ccccc3)cc(C(F)(F)F)c12`, for which the Potency entry is “inactive”.
As for `C=CCn1c(=O)/c(=C/c2ccc(C)o2)s/c1=C(/C#N)C(=O)c1ccccc1`, the Potency result was “inactive”.
For `O=c1c(/C=C(\O)c2ccc(F)cc2)nc2ccccc2n1-c1ccccc1` the value was “inactive”; for `Cc1ccc(-c2cccc(NC(=O)C3C4C=CC(C4)C3C(=O)O)c2)o1` (stereo not given), “inactive”; for `CCN(CC)c1nc2ccccc2nc1C(C#N)C(=O)NCCc1ccccc1` (stereo not given), “inactive”.
The same measure for `N#CC(C(=O)NCc1ccccc1)c1nc2ccccc2nc1N1CCCC1` (stereo not given): “inactive”.
The same measure for `O=C(NCCc1ccc(F)cc1)c1cccc2c1C(=O)c1ccc(N3CCC(Cc4ccccc4)CC3)cc1S2(=O)=O`: “inactive”; for `Cn1c(=O)c2[nH]c(COc3ccccc3)nc2n(C)c1=O`: “inactive”.
In the case of `Cc1c2ccccc2nc2c(F)c(NCCO)c(F)c(F)c12`, the Potency result is “inactive”.
The same measure for `CC(=O)n1c(C=Nc2ccc(Cl)cc2)c(O)c2ccccc21`: “inactive”; for `CCSc1nnc(-c2sc3nnc(-c4ccccc4)c(-c4ccccc4)c3c2N)o1`: “inactive”.
The same measure for `COc1ccc(CCn2c(NN=C(C)C)nc3c2c(=O)[nH]c(=O)n3C)cc1`: “inactive”.
For `O=C1N=C(N2C=CC(=C3C=CNC=C3)C=C2)/C(=C/N=NC(=O)c2ccccc2O)S1` the value was “inactive”.
In the case of `O=C(CC1CC2CCC1C2)NCc1cccs1` (stereo not given), the Potency result is “inactive”.
The same measure for `CCN(CC)S(=O)(=O)c1ccc(C(=O)OCCN2C(=O)c3cccc4c(N5CCOCC5)ccc(c34)C2=O)cc1`: “inactive”.
Take `Cn1nc(-c2ccccc2)c2nc3ccccc3nc21`: the Potency entry is “inactive”.
For the compound `COc1ccc2nc(N3CCCC3)c(C#N)cc2c1`, the Potency entry was “inactive”.
For `CCN1CC=C2C(C#N)=C(N)C(C#N)(C#N)C(CCc3ccccc3)C2C1` (stereo not given) the value was 11.6 µM (active).
The same measure for `CC1(C)Cc2c(C#N)c(SCCC#N)nc(N3CCOCC3)c2CS1`: “inactive”; for `CCCCOc1ccc(C2OC34CCCCC3C(C#N)(C#N)C2(C#N)C(=N)O4)cc1` (stereo not given): “inactive”; for `N#CC(C#N)=C1C=C2C=C(N3CCCCC3)CCC2CC1` (stereo not given): “inactive”.
Take `CCCn1c(O)c(N=Nc2ccc3ccccc3n2)c2ccccc21`: the Potency entry was “inactive”.
For `O=C1CCNc2ccc(-c3ccccc3)cc21` the value was “inactive”; for `COc1ccc(-c2onc3ccc(C(C)=O)cc23)cc1`, “inactive”.
